Key:
Assay in all cases: DAPPL (digital affinity profiling via proximity ligation, sequencing); 10 mM Tris-HCl pH 7.5, 50 mM NaCl, 1 mM DTT, 4% glycerol, room temperature, 30 min; GST-TFs on glutathione beads, 16-mer random dsDNA library, 0.1% formaldehyde crosslink after washing; high values mean tight binding
Conditions in all cases: protein: recombinant; tags: N-terminal GST; dsDNA, one strand shown
[1] = target: T1, ERF (Homo sapiens, UniProt P50548 1-548)
T1 sequence: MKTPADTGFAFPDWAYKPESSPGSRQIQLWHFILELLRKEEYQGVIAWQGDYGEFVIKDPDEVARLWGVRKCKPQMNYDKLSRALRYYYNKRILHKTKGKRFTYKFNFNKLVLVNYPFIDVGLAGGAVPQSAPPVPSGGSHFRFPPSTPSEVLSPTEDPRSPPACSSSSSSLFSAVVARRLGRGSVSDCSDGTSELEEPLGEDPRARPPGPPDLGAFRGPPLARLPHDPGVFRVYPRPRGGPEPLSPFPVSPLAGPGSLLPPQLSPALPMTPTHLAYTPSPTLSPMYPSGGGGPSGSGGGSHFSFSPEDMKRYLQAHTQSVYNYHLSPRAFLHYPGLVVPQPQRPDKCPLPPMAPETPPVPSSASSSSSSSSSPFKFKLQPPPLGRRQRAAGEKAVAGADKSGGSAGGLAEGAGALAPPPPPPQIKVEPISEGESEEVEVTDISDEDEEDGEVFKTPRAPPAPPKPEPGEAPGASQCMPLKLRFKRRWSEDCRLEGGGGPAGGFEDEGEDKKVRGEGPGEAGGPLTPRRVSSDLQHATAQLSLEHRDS
Outline: (§1)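 Binding signal is each hexamer's read frequency for a factor divided by its frequency in the tag-only sample. The factors were GST-fused human transcription factors from yeast, captured on glutathione beads, DNA-barcoded and pooled with that sample. Pools were incubated with 200 nmole of a random double-stranded 16-mer DNA library in Tris/NaCl/DTT/glycerol buffer at room temperature for 30 min, then washed, crosslinked with 0.1% formaldehyde, proximity-ligated with BsaI/T4 ligase (1 h, 37 °C), PCR-amplified and sequenced on an Illumina NextSeq500.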

[2] = target: T2, ETV3L (Homo sapiens, UniProt Q6ZN32 1-361)
T2 sequence: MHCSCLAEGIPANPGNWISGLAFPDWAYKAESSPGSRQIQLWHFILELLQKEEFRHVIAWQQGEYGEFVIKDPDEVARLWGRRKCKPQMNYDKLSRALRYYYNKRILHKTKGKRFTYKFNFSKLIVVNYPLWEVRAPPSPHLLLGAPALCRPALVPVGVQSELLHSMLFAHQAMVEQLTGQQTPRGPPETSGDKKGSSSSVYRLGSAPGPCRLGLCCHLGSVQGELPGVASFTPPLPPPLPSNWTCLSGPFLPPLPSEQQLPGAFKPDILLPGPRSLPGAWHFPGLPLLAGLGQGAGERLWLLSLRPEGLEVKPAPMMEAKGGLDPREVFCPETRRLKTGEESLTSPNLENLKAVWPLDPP
Outline: as §1

[3] = target: T3, ETS2 (Homo sapiens, UniProt P15036 1-469)
T3 sequence: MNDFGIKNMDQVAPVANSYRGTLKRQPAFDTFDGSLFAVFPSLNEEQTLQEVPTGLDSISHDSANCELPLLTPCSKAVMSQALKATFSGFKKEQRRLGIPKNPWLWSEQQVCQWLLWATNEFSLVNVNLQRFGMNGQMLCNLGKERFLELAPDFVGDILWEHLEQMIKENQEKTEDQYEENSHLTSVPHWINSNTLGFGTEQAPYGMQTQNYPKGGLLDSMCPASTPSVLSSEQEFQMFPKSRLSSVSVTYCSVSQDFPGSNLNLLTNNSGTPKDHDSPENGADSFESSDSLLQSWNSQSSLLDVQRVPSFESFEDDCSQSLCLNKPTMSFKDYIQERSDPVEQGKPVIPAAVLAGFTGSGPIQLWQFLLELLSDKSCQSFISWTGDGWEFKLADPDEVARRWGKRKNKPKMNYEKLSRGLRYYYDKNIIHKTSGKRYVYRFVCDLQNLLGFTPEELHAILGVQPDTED
Outline: as §1

[4] = target: T4, SPDEF (Homo sapiens, UniProt O95238 1-335)
T4 sequence: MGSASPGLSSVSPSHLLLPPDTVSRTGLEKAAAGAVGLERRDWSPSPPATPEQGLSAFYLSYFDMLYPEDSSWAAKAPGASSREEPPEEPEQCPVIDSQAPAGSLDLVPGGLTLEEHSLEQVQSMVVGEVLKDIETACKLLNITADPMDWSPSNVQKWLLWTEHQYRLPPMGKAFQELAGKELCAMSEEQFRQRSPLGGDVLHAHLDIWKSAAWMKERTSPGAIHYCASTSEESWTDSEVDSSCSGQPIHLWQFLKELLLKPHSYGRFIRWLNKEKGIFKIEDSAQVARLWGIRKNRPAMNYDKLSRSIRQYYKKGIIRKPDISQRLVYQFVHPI
Outline: as §1

[5] = target: T5, ETV7 (Homo sapiens, UniProt Q9Y603 1-341)
T5 sequence: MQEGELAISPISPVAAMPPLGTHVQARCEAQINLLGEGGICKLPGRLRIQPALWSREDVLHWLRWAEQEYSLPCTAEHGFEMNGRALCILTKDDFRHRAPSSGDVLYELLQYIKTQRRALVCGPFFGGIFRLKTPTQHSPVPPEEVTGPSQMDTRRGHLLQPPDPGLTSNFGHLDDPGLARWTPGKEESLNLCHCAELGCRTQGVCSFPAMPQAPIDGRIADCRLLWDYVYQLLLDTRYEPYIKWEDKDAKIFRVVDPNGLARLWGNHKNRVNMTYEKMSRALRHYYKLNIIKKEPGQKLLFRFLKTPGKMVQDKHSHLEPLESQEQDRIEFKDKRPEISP
Outline: as §1

[6] = target: T6, ELF5 (Homo sapiens, UniProt Q9UKW6-2 1-255)
T6 sequence: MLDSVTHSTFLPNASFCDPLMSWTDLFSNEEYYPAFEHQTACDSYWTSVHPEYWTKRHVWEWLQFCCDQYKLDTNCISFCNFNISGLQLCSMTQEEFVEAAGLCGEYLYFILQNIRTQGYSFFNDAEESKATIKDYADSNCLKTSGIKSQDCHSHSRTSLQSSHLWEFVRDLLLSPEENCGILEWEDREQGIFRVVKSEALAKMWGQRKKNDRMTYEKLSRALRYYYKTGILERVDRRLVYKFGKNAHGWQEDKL
Outline: as §1

[7] = target: T7, ETV3 (Homo sapiens, UniProt P41162-2 1-143)
T7 sequence: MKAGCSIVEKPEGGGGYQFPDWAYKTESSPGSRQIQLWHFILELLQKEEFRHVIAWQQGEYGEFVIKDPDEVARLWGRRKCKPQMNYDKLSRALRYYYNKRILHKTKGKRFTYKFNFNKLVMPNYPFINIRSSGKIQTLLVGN
Outline: as §1

[8] = target: ETV6 (Homo sapiens, UniProt P41212 1-452)
Outline: as §1

Sequence of ETV6 (P41212 whole entry): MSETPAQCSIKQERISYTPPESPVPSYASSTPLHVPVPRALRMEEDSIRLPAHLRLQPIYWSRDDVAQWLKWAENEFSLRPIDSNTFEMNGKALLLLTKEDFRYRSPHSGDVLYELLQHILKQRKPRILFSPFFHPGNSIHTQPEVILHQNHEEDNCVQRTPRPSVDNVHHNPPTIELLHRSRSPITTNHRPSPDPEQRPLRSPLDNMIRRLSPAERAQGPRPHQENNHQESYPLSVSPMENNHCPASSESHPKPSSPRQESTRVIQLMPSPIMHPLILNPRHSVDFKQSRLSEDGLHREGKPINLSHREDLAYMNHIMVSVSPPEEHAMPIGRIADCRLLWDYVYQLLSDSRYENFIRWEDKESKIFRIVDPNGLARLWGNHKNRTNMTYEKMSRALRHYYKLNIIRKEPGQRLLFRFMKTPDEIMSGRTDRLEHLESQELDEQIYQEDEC

Sequence | binding signal [1] | binding signal [2] | binding signal [3] | binding signal [4] | binding signal [5] | binding signal [6] | binding signal [7] | binding signal [8]
CTTTTA | 1.39 fold enrichment (6-mer frequency, TF over GST control) | 1.42 fold enrichment (6-mer frequency, TF over GST control) | 1.32 fold enrichment (6-mer frequency, TF over GST control) | 1.18 fold enrichment (6-mer frequency, TF over GST control) | 1.42 fold enrichment (6-mer frequency, TF over GST control) | 1.21 fold enrichment (6-mer frequency, TF over GST control) | 1.4 fold enrichment (6-mer frequency, TF over GST control) | 1.31 fold enrichment (6-mer frequency, TF over GST control)
GCTTAT | 1.31 fold enrichment (6-mer frequency, TF over GST control) | 1.23 fold enrichment (6-mer frequency, TF over GST control) | 1.36 fold enrichment (6-mer frequency, TF over GST control) | 1.43 fold enrichment (6-mer frequency, TF over GST control) | 1.43 fold enrichment (6-mer frequency, TF over GST control) | 1.15 fold enrichment (6-mer frequency, TF over GST control) | 1.2 fold enrichment (6-mer frequency, TF over GST control) | 1.23 fold enrichment (6-mer frequency, TF over GST control)
TCCTGG | 1.43 fold enrichment (6-mer frequency, TF over GST control) | 1.83 fold enrichment (6-mer frequency, TF over GST control) | 1.82 fold enrichment (6-mer frequency, TF over GST control) | 2.13 fold enrichment (6-mer frequency, TF over GST control) | 1.56 fold enrichment (6-mer frequency, TF over GST control) | 2.35 fold enrichment (6-mer frequency, TF over GST control) | 1.74 fold enrichment (6-mer frequency, TF over GST control) | 1.77 fold enrichment (6-mer frequency, TF over GST control)
CCTCAC | 1.09 fold enrichment (6-mer frequency, TF over GST control) | 1.19 fold enrichment (6-mer frequency, TF over GST control) | 1.19 fold enrichment (6-mer frequency, TF over GST control) | 1.24 fold enrichment (6-mer frequency, TF over GST control) | 1.15 fold enrichment (6-mer frequency, TF over GST control) | 1.22 fold enrichment (6-mer frequency, TF over GST control) | 1.12 fold enrichment (6-mer frequency, TF over GST control) | 1.07 fold enrichment (6-mer frequency, TF over GST control)
GTATAC | 1.41 fold enrichment (6-mer frequency, TF over GST control) | 1.16 fold enrichment (6-mer frequency, TF over GST control) | 1.32 fold enrichment (6-mer frequency, TF over GST control) | 1.3 fold enrichment (6-mer frequency, TF over GST control) | 1.2 fold enrichment (6-mer frequency, TF over GST control) | 1.31 fold enrichment (6-mer frequency, TF over GST control) | 1.23 fold enrichment (6-mer frequency, TF over GST control) | 1.19 fold enrichment (6-mer frequency, TF over GST control)
GATGCC | 1.36 fold enrichment (6-mer frequency, TF over GST control) | 1.39 fold enrichment (6-mer frequency, TF over GST control) | 1.33 fold enrichment (6-mer frequency, TF over GST control) | 1.52 fold enrichment (6-mer frequency, TF over GST control) | 1.27 fold enrichment (6-mer frequency, TF over GST control) | 1.35 fold enrichment (6-mer frequency, TF over GST control) | 1.39 fold enrichment (6-mer frequency, TF over GST control) | 1.32 fold enrichment (6-mer frequency, TF over GST control)
AACTTG | 1.18 fold enrichment (6-mer frequency, TF over GST control) | 1.17 fold enrichment (6-mer frequency, TF over GST control) | 1.18 fold enrichment (6-mer frequency, TF over GST control) | 1.14 fold enrichment (6-mer frequency, TF over GST control) | 1.08 fold enrichment (6-mer frequency, TF over GST control) | 1.06 fold enrichment (6-mer frequency, TF over GST control) | 1.28 fold enrichment (6-mer frequency, TF over GST control) | 1.09 fold enrichment (6-mer frequency, TF over GST control)
AAACTG | 1.03 fold enrichment (6-mer frequency, TF over GST control) | 1.08 fold enrichment (6-mer frequency, TF over GST control) | 1.08 fold enrichment (6-mer frequency, TF over GST control) | 1.02 fold enrichment (6-mer frequency, TF over GST control) | 1.13 fold enrichment (6-mer frequency, TF over GST control) | 1.1 fold enrichment (6-mer frequency, TF over GST control) | 1.07 fold enrichment (6-mer frequency, TF over GST control) | 1.12 fold enrichment (6-mer frequency, TF over GST control)
TTTTAG | 1.26 fold enrichment (6-mer frequency, TF over GST control) | 1.26 fold enrichment (6-mer frequency, TF over GST control) | 1.2 fold enrichment (6-mer frequency, TF over GST control) | 1.12 fold enrichment (6-mer frequency, TF over GST control) | 1.24 fold enrichment (6-mer frequency, TF over GST control) | 1.06 fold enrichment (6-mer frequency, TF over GST control) | 1.21 fold enrichment (6-mer frequency, TF over GST control) | 1.19 fold enrichment (6-mer frequency, TF over GST control)
CGACAC | 1.08 fold enrichment (6-mer frequency, TF over GST control) | 1.21 fold enrichment (6-mer frequency, TF over GST control) | 1.19 fold enrichment (6-mer frequency, TF over GST control) | 1.15 fold enrichment (6-mer frequency, TF over GST control) | 1.16 fold enrichment (6-mer frequency, TF over GST control) | 1.19 fold enrichment (6-mer frequency, TF over GST control) | 1.2 fold enrichment (6-mer frequency, TF over GST control) | 1.28 fold enrichment (6-mer frequency, TF over GST control)
CTTGTC | 1.44 fold enrichment (6-mer frequency, TF over GST control) | 1.25 fold enrichment (6-mer frequency, TF over GST control) | 1.24 fold enrichment (6-mer frequency, TF over GST control) | 1.35 fold enrichment (6-mer frequency, TF over GST control) | 1.25 fold enrichment (6-mer frequency, TF over GST control) | 1.3 fold enrichment (6-mer frequency, TF over GST control) | 1.31 fold enrichment (6-mer frequency, TF over GST control) | 1.25 fold enrichment (6-mer frequency, TF over GST control)
ATAGTT | 1.23 fold enrichment (6-mer frequency, TF over GST control) | 1.27 fold enrichment (6-mer frequency, TF over GST control) | 1.18 fold enrichment (6-mer frequency, TF over GST control) | 1.12 fold enrichment (6-mer frequency, TF over GST control) | 1.19 fold enrichment (6-mer frequency, TF over GST control) | 1.12 fold enrichment (6-mer frequency, TF over GST control) | 1.31 fold enrichment (6-mer frequency, TF over GST control) | 1.21 fold enrichment (6-mer frequency, TF over GST control)
TAAACC | 1.28 fold enrichment (6-mer frequency, TF over GST control) | 1.26 fold enrichment (6-mer frequency, TF over GST control) | 1.22 fold enrichment (6-mer frequency, TF over GST control) | 1.28 fold enrichment (6-mer frequency, TF over GST control) | 1.22 fold enrichment (6-mer frequency, TF over GST control) | 1.21 fold enrichment (6-mer frequency, TF over GST control) | 1.26 fold enrichment (6-mer frequency, TF over GST control) | 1.29 fold enrichment (6-mer frequency, TF over GST control)
ACATAC | 1.23 fold enrichment (6-mer frequency, TF over GST control) | 1.15 fold enrichment (6-mer frequency, TF over GST control) | 1.21 fold enrichment (6-mer frequency, TF over GST control) | 1.2 fold enrichment (6-mer frequency, TF over GST control) | 1.12 fold enrichment (6-mer frequency, TF over GST control) | 1.14 fold enrichment (6-mer frequency, TF over GST control) | 1.18 fold enrichment (6-mer frequency, TF over GST control) | 1.17 fold enrichment (6-mer frequency, TF over GST control)
ATATTG | 1.31 fold enrichment (6-mer frequency, TF over GST control) | 1.41 fold enrichment (6-mer frequency, TF over GST control) | 1.36 fold enrichment (6-mer frequency, TF over GST control) | 1.43 fold enrichment (6-mer frequency, TF over GST control) | 1.33 fold enrichment (6-mer frequency, TF over GST control) | 1.34 fold enrichment (6-mer frequency, TF over GST control) | 1.35 fold enrichment (6-mer frequency, TF over GST control) | 1.42 fold enrichment (6-mer frequency, TF over GST control)
